Experiment [1] can be described thus: reducers of endogenous Her2 protein level, primary screen, SKBR3 breast tumor cells, AlphaScreen, ATP viability (AID 461;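 active = Her2 level under about 52% in both replicate screens, with viability over 70% of control, limit read from the data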;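 for Her2 level: lower value means less Her2 protein in the cells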;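 for viability: percent of carrier control wells set as 100% viability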). Conditions: 18-24 h, measured here: SKBR3 viability, ATP luminescence, at 10 µM. A general note: Bead proximity is the source of the signal in Alpha formats.
In experiment [2] the target is Receptor tyrosine-protein kinase erbB-2 (Homo sapiens) (UniProt P04626). Described as above. As to conditions: 18-24 h, at 10 µM, stronger effect = lower value.
Experiment [3] in a line: SK-BR-3 cell growth inhibitors, pilot screen, 24 h, human (AID 572;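 active = viability at or below 10% of carrier control in both of two separate runs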;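 note: compound exposure lasted between 18 and 24 h rather than exactly 24 h; 100% = carrier-treated control wells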). Conditions: SK-BR-3 viability, CellTiter-Glo luminescence, at 10 µM, stronger effect = lower value.
A short description of experiment [4]: HUVEC growth inhibition – cell-based, human, primary screen (AID 575).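 Note: 100% = median of untreated cell wells with 0.1% DMSO on each plate.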 As to conditions: HUVEC proliferation, CellTiter-Glo luminescence, 72 h; at 10 µM; stronger effect = lower value.
Experiment [5] can be described thus: growth inhibitors of H69AR lung tumor, primary screen, human, duplicate replicates (AID 580;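 active = viability at or under a set limit in both replicates, limit being median viability minus 3 SD, cut at about 48% in these data, passing the limit was not always enough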;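 note: 100% = mean luminescence of untreated wells and 0% = no signal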). As to conditions: H69AR lung tumor cells viability, ATP luminescence, 72 h; at 10 µM; stronger effect = lower value.
Experiment [6] in a line: reversal of MRP1-mediated doxorubicin resistance, pilot screen, H69AR cells, doxorubicin co-treatment (AID 601;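 active = viability loss from added drug above about 55%, and viability with drug at most 40%, in both replicates, limit read from the data, passing the limit was not always enough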). As to conditions: CellTiter-Glo, 72 h, at 10 µM; for differential viability (reversal): stronger effect = higher value. (In general: In ATP-based viability assays light output follows the ATP content of the culture.)
Experiment [7] in a line: 384-well plate pilot, post-Golgi transport modulator project, inhibition of yeast transport mutant growth (AID 636; in the data active = inhibition above about 31%). As to conditions: absorbance 615 nm, about 18 h, stronger effect = higher value.
Experiment [8] in a line: growth suppression of yeast trafficking mutant, preliminary HTS, modulators of trafficking downstream of Golgi apparatus project, 1536-format plate, OD 615 nm (AID 637; in the data active = inhibition above about 30%). As to conditions: yeast transport mutant growth, absorbance 615 nm, 18 h; stronger effect = higher value.
Experiment [9] can be described thus: OD615 S. cerevisiae growth inhibition, permissive medium, pilot counter-assay, permissive growth control for S. cerevisiae lifespan shortening project (AID 705;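 active = growth inhibition above 25% in both replicates, a cutoff set 3 SD above the mean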). Conditions: OD615, 24 h, at 10 µM, stronger effect = higher value.
A short description of experiment [10]: Restrictive medium S. cerevisiae growth inhibition, OD615, pilot screen of yeast lifespan reduction project, restrictive growth control (AID 706;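 active = growth inhibition above a set limit, 3 SD over mean compound inhibition, in both replicates, cut at about 43% in these data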;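 note: modified DeaD lifespan yeast strain shifted to restrictive glucose medium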). As to conditions: OD615, 48 h, at 10 µM, stronger effect = higher value.
The nature of experiment [11]: viability gain of MRP-1-high H69AR cells under doxorubicin, pilot screen, MRP-1 activator project, CellTiter-Glo, duplicate (AID 807;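 active = viability increase at or above a cutoff of the median across tested compounds plus 3 SD, cut at about 8.5% in these data, passing the limit was not always enough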;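 note: compound pretreatment 18-22 h then 72 h combined with doxorubicin; 0% = doxorubicin alone and 100% = vehicle without doxorubicin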). As to conditions: H69AR viability with doxorubicin, CellTiter-Glo luminescence; at 10 µM; stronger effect = higher value.
Experiment [12] can be described thus: growth suppression of beta-catenin knockout HCT116, pilot screen, human colon tumor cells (AID 823;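 active = cell viability at or below a set limit in both duplicate runs, the limit being the all-compound median minus 4 SD, cut at about 23% in these data, passing the limit was not always enough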;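 note: 0% = wells killed by 20 µM Hyamine and 100% = untreated DMSO cell wells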). As to conditions: CellTiter-Glo, 60 h, at 10 µM, stronger effect = lower value.
Experiment [13] is described as follows: growth suppression of PTEN-deleted HCT116, pilot screen, cell-based, HCT116 clonal line, CellTiter-Glo (AID 824;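 active = viability at or below 27.92% in each of two runs, the all-compound median minus 4 SD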;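 note: 0% = 20 µM Hyamine control and 100% = vehicle cell control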). Conditions: 60 h, at 10 µM, stronger effect = lower value.
Experiment [14] in a line: inhibitors of the yeast RAM network, pilot screen, dse1pr::URA3 reporter, 5-FOA selection (AID 869;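 active = inhibition over a set limit, the all-compound mean plus 3 SD, in both replicate runs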;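 note: 0% = DMSO wells with no growth and 100% = 10 µM 1-NA-PP1 with full growth; RAM network block rescues cells from 5-FOA so hits raise OD615 growth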). As to conditions: S. cerevisiae dse1pr::URA3 5-FOA growth, OD615, 2 d; at 10 µM; stronger effect = higher value; strain carries analog-sensitive mutant Cbk1 kinase.
The nature of experiment [15]: RAM signaling pathway blockade in yeast – S. cerevisiae, Pdr1DBD-CYC8 efflux-inhibited sensitized strain, primary screen (AID 1298;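 active = RAM network inhibition above 8.4% in each of two replicates, 3 SD over the compound average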;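 note: 0% = DMSO untreated cells without growth and 100% = 10 µM 1-NA-PP1 full growth; higher means more yeast growth rescued from 5-FOA killing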). As to conditions: S. cerevisiae cbk1-as DSE1-URA3 strain, 5-FOA growth OD615, 2 d; at 50 µM; stronger effect = higher value.
Where [16] appears, read: H69AR cells + 2 uM doxorubicin, measured here: viability with 2 uM doxorubicin, stronger effect = lower value.
Setting [17] is: H69AR cells, compound alone cytotoxicity.

Results filed as inconclusive are left out. Activity calls are given as the source filed them.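 Rule for the calls, unless noted: active = viability at or below 30% in both replicate assays; inconclusive = viability at or below 30% in just one of the two assays; inactive = the rest.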

Sequence of Receptor tyrosine-protein kinase erbB-2 (Homo sapiens) (P04626 whole entry, looked up): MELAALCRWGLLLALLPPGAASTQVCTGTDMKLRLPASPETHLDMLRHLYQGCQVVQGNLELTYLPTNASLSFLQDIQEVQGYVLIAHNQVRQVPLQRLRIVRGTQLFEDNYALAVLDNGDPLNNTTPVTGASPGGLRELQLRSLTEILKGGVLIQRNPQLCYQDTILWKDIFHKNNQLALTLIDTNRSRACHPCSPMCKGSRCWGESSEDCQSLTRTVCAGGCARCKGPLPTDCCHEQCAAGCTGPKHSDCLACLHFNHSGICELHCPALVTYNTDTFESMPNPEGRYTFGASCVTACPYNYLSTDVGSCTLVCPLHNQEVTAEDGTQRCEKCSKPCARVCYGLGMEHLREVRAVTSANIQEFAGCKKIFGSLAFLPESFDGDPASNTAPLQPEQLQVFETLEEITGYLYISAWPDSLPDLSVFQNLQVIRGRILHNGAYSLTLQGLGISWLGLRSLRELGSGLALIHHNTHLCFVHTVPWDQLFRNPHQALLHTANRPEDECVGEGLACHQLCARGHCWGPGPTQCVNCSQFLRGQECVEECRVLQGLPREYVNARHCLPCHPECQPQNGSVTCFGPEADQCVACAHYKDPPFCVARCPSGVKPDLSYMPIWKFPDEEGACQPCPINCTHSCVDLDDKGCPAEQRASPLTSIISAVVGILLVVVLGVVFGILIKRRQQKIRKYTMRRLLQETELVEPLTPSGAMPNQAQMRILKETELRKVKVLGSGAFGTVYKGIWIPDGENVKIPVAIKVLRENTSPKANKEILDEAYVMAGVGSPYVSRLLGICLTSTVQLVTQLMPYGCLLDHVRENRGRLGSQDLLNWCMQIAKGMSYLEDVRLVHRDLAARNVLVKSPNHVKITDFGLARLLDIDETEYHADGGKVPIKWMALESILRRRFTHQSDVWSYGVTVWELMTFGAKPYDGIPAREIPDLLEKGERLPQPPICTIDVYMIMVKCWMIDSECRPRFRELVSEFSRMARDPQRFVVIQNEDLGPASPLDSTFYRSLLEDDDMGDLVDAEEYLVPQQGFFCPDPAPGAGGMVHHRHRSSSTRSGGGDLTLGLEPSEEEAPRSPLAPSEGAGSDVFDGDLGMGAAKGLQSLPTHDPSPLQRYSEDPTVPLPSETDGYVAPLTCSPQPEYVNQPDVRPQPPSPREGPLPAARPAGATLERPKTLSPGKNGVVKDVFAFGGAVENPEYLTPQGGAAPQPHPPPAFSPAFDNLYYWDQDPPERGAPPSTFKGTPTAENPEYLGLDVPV

With `COC(=O)c1ccccc1NC1c2ccccc2C(=O)N1c1cccnc1` (stereo not given), the viability in experiment [1] was 95%; in [3], 95% (inactive); in experiment [4], 86.9% (inactive); in experiment [5] it was 84.7% (inactive); in experiment [6] (setting [16]) it was 85.4%; in [6] (setting [17]), 84.7%. The results for the viability in experiment [12] and in experiment [13] were 94.4% (inactive) and 89.8% (inactive), respectively. Moreover, the Her2 level in experiment [2] was 109% (inactive). Moreover, the differential viability (reversal) in [6] (H69AR cells + 2 uM doxorubicin) is -0.77% (inactive). Further, the values for the inhibition in experiment [7], in [8] and in experiment [14] were 1.07% (inactive), 0.33% (inactive) and -1.07% (inactive), respectively. For the same compound, the growth inhibition was -16.1% (inactive) in experiment [9] and 3.47% (inactive) in [10]. In addition, the viability increase in experiment [11] is -0.86% (inactive). In [15], the RAM network inhibition was 4.8% (inactive).

With `COc1cccc(-c2nc3n(n2)C(c2ccccc2Cl)C(C(N)=O)=C(C)N3)c1` (stereo not given), the viability in experiment [1] was 91%; in experiment [3], 91% (inactive); in [4], 74.3% (inactive); in experiment [5], 90.4% (inactive); in experiment [6] (setting [16]) it was 75.8%; in [6] (setting [17]), 90.4%. Moreover, the viability in experiment [12] was 82.8% (inactive); in [13] it was 82.2% (inactive). Also, the Her2 level in experiment [2] is 94% (inactive). For the same compound, the differential viability (reversal) in experiment [6] (H69AR cells + 2 uM doxorubicin) is 14.6% (inactive). Also, the inhibition in experiment [7] was -0.8% (inactive); in experiment [8], -5.17% (inactive); in experiment [14] it was 0.735% (inactive). In addition, the figures for the growth inhibition in experiment [9] and in experiment [10] were -7.99% (inactive) and -0.24% (inactive), respectively. In addition, in [11], the viability increase is -3.31% (inactive). Moreover, the RAM network inhibition in experiment [15] was 3.45% (inactive).

Take `COc1ccc(-n2ncc3c(N4CCC(C)CC4)ncnc32)cc1`: the viability in experiment [1] is 100%; in experiment [3], 100% (inactive); in [4], 56.2% (inactive); in experiment [5], 76.6% (inactive); in [6] (setting [16]), 41.2%; in experiment [6] (setting [17]) it was 76.6%. Besides, the viability in experiment [12] was 101% (inactive); in [13], 93.6% (inactive). Besides, the Her2 level in experiment [2] was 106% (inactive). Further, the differential viability (reversal) in experiment [6] (H69AR cells + 2 uM doxorubicin) is 35.3% (inactive). Further, the inhibition in [7] is -4% (inactive); in experiment [8], 3% (inactive); in experiment [14], 1.94% (inactive). Further, the growth inhibition in [9] was -1.23% (inactive); in experiment [10], -0.39% (inactive). In experiment [11], the viability increase is -2.39% (inactive). The RAM network inhibition in experiment [15] is 1.63% (inactive).

For `CCSC1=C(C#N)C(c2ccccc2OC)CC(=O)N1` (stereo not given), the viability in [1] was 92%; in [3], 92% (inactive); in experiment [4], 86.3% (inactive); in [5] it was 99.8% (inactive); in experiment [6] (setting [16]) it was 92.8%; in [6] (setting [17]), 99.8%. The figures for the viability in experiment [12] and in experiment [13] were 94.1% (inactive) and 91.6% (inactive), respectively. In addition, the Her2 level in experiment [2] is 97.5% (inactive). The differential viability (reversal) in [6] (H69AR cells + 2 uM doxorubicin) is 6.97% (inactive). For the same compound, the inhibition was -1.73% (inactive) in experiment [7], -2.33% (inactive) in [8] and 1.78% (inactive) in experiment [14]. In addition, the growth inhibition was -3.36% (inactive) in experiment [9] and 0.71% (inactive) in experiment [10]. In addition, in experiment [11], the viability increase was 0.28% (inactive). Also, the RAM network inhibition in [15] is 1.8% (inactive).

As for `CCOC(=O)C1CCN(Cc2ccc(OC)c(C)c2OC)CC1`, the viability in experiment [1] was 88.5%; in experiment [3] it was 88.5% (inactive); in [4] it was 108% (inactive); in experiment [5] it was 86.9% (inactive); in experiment [6] (setting [16]), 83.7%; in experiment [6] (setting [17]), 86.9%. Also, the viability in experiment [12] is 78.3% (inactive); in experiment [13] it was 80.3% (inactive). Besides, the Her2 level in experiment [2] is 97.5% (inactive). In experiment [6] (H69AR cells + 2 uM doxorubicin), the differential viability (reversal) is 3.22% (inactive). Also, the inhibition in [7] is -2.4% (inactive); in [8] it was -7.1% (inactive); in experiment [14] it was 1.16% (inactive). The results for the growth inhibition in [9] and in experiment [10] were -2.98% (inactive) and 2.96% (inactive), respectively. Further, in [11], the viability increase was -4.57% (inactive). The RAM network inhibition in experiment [15] is 1.41% (inactive).

Usually viability stands for a read-out of living cells in per cent, often relative to untreated cells. What is called inhibition is the relative decrease from the control value, in per cent.

Source of the values: PubChem BioAssay.
